Test results: PubChem BioAssay (NCATS)
Inconclusive results are not listed. Active and inactive are the calls of the source. Unless noted, the call rests on the fitted dose curve; in most records, active means well fitted curve in either direction with a large enough effect (not every such curve was filed as active); inconclusive means small, poorly fitted or top-dose-only effect, or another doubt; inactive means flat fitted curve, though single readings scatter.

How the values were obtained:
[1] = molecular target: Lysosomal acid glucosylceramidase (Homo sapiens) (UniProt P04062); test: Glucocerebrosidase-p2 (AID 348; in the data active means potency below about 10 µM; further: potency means the concentration at half of the fitted maximal effect); details: purified GBA, blue fluorogenic substrate, 40 min
Sequence of Lysosomal acid glucosylceramidase (Homo sapiens) (P04062 whole entry, looked up): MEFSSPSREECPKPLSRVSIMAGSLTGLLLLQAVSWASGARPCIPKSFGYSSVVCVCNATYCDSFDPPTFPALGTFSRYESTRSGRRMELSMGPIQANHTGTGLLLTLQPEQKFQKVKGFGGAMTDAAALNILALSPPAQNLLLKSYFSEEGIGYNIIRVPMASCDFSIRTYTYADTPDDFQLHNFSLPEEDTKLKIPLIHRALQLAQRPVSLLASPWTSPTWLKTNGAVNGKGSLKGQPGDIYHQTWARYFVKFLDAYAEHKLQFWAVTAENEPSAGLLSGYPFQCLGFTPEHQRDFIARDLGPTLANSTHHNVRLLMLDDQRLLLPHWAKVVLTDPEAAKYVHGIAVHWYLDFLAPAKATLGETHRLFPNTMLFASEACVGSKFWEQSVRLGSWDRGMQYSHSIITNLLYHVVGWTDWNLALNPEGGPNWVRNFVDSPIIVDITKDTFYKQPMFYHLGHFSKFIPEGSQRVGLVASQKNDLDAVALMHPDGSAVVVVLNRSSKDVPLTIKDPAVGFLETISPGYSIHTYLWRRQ
Procedure, shortened: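 Compounds titrated from 0.6 nM upwards against 0.2 nM enzyme in pH 5.9 citric acid/KH2PO4, taurocholate, tween-20; blue fluorogenic substrate 80 uM, 40 min room temperature, stopped and read Ex 365/Em 440 for AC50.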

[2] = AP1 Signaling Pathway (AID 357); details: ME-180 AP-1-bla reporter, EGF-induced, beta-lactamase ratio, 5 h; at 7.69 µM (top of the series) unless noted;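 further: ME-180 reporter cells stimulated with EGF at its EC50 level; on the % scale 0 is the no-effect control and ±100 the full control effect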
Procedure, shortened: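 Modulation of EGF-driven AP-1 transcription was assessed with a beta-lactamase reporter in ME-180 cells. Compound and EC50 EGF were co-incubated 5 hours at 37 °C before 2.5-hour CCF4 loading at room temperature and dual-emission reading.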

[3] = molecular target: Cytochrome P450 1A2 (Homo sapiens) (UniProt P05177); test: p450-cyp1a2 (AID 410; calls by dose curve; further: potency means the concentration at half of the fitted maximal effect;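 on activity change, negative = inhibition: -100% = full effect of reference inhibitor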); details: recombinant CYP1A2, luciferin-ME demethylation, luminescence; series mostly up to 57 µM
Sequence of Cytochrome P450 1A2 (Homo sapiens) (P05177 whole entry, looked up): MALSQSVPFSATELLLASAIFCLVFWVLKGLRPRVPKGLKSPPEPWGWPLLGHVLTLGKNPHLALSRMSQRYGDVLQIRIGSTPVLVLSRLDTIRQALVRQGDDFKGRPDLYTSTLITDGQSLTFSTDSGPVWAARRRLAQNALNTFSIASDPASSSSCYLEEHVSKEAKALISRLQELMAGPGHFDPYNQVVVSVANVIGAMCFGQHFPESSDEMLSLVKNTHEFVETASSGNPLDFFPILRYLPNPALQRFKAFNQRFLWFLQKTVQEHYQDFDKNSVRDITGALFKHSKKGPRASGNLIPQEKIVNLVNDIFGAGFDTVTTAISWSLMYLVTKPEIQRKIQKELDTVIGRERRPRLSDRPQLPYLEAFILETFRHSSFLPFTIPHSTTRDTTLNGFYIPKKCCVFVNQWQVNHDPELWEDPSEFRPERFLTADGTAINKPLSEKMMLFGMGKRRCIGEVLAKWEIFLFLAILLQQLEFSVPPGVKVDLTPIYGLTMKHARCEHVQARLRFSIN
Procedure, shortened: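 Luminescent readout of luciferin formed from Luciferin-ME by human CYP1A2; data normalized against complete inhibition by 57 uM furafylline. Enzyme 20nM, substrate 100uM at Km, 100mM KPO4 buffer, 60 min reaction at room temperature.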

[4] = Stat Signaling Pathway (AID 446); details: ME-180 SIE beta-lactamase reporter, IL-6 stimulated, 5 h; at 7.69 µM (top of the series) unless noted;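 further: ME-180 cervical cancer cells given 40 pM IL-6 alongside compound; SIE-controlled beta-lactamase reporter measured as 460/530 nm FRET emission ratio; on the % scale 0 is the no-effect control and ±100 the full control effect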
Procedure, shortened: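 Screening format detects activators and inhibitors alike: ME-180 SIE-bla cells stimulated at 40 pM IL-6 for 5 hrs with compound, then dual-emission beta-lactamase read at 405 nm excitation.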

[5] = molecular target: Glucocorticoid receptor (Homo sapiens) (UniProt P04150); test: GR-GFP Redistribution (AID 450;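 active means compounds whose dose series gives a full or clear partial fitted curve of increased nuclear translocation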; further: potency means the concentration at half of the fitted maximal effect); details: U2OS GR-GFP nuclear translocation, laser cytometry, 2 h
Sequence of Glucocorticoid receptor (Homo sapiens) (P04150 whole entry, looked up, the tested form may be a part): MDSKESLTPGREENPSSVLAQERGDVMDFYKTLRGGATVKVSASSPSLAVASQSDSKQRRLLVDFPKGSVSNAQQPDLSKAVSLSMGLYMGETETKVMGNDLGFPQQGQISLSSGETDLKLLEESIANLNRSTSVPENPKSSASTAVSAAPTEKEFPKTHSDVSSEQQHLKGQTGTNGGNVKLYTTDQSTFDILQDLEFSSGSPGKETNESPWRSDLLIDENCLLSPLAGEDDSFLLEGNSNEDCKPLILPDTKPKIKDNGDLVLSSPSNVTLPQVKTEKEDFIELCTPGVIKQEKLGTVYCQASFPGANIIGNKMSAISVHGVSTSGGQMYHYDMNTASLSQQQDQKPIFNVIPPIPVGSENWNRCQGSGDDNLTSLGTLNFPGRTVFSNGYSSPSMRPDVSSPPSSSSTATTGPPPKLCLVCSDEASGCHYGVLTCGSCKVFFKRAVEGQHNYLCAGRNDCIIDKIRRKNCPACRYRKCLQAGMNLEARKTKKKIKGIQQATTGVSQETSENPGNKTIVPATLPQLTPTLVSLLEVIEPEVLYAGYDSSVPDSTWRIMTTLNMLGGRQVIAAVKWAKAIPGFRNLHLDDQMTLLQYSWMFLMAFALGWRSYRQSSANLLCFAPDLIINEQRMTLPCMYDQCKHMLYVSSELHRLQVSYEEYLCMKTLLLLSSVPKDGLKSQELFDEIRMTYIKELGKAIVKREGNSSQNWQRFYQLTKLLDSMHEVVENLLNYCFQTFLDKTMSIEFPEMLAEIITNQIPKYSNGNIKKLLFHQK

[6] = molecular target: Glucocorticoid receptor (Homo sapiens) (UniProt P04150); test: GR-EFC Redistribution (AID 451; calls by dose curve; further: potency means the concentration at half of the fitted maximal effect); details: CHO-K1 GR-EFC translocation, beta-gal luminescence, 2 h
Procedure, shortened: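 CHO-K1 cells stably expressing nuclear-localized β-gal enzyme acceptor and GR fused C-terminally to the enzyme donor fragment; ligand-driven nuclear translocation restores β-gal by complementation. Compounds titrated up to 46 uM final, 2 h at 37 °C; luminescence read.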

[7] = molecular target: Mitogen-activated protein kinase 10 (Mus musculus) (UniProt Q61831); test: JNK3 AlphaScreen Assay (AID 530); details: JNK3 lysate, c-Jun phosphorylation; series mostly up to 57.1 µM;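 further: kinase came from lysate of stimulated human HepG2 cells; signal reports phosphorylation of biotinylated GST-cJun 1-79 at Ser73 with 10 µM ATP; on the % scale 0 is the no-effect control and ±100 the full control effect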
Procedure, shortened: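 Inhibitors reduce antibody binding to phosphorylated biotin-cJun, lowering AlphaScreen luminescence. Lysates from HepG2 cells pre-activated by IL-1beta plus TNF-alpha supplied JNK3; compounds were titrated.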

[8] = molecular target: Cytochrome P450 3A4 (Homo sapiens) (UniProt P08684); test: qHTS Assay for Activators of Cytochrome P450 3A4 (AID 885; active means well fitted curve in the direction sought with a large enough effect; an effect the other way counts as inactive or inconclusive; further: nearly all actives have a fitted effect of over 65% in size); details: recombinant CYP3A4, Luciferin-PPXE luminescence, 60 min; series mostly up to 57.1 µM
Sequence of Cytochrome P450 3A4 (Homo sapiens) (P08684 whole entry, looked up): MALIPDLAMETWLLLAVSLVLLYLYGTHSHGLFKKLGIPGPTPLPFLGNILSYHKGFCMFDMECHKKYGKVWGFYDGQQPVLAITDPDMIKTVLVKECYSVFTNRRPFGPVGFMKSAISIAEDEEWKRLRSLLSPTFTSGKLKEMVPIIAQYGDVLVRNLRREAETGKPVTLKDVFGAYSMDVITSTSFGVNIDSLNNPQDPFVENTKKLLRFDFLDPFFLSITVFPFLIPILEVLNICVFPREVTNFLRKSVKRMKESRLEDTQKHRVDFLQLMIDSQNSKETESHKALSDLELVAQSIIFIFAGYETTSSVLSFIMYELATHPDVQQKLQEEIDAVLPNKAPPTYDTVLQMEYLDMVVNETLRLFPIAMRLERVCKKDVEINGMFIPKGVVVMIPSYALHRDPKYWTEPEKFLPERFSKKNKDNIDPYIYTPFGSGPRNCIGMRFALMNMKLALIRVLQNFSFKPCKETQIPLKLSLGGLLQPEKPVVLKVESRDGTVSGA
Procedure, shortened: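 Steps: enzyme/substrate mix dispensed; compound added, 10 min RT; NADPH regeneration solution added, 60 min RT; luciferin detection buffer stops reaction; 20 min later luminescence measured.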

[9] = Confirmation and Secondary Assay for Modulators of Hemoglobin Beta Chain Splicing at IVS2 654 locus (AID 910; active means well fitted curve in the direction sought with a large enough effect; an effect the other way counts as inactive or inconclusive;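 further: per-well total GFP intensity by laser scanning cytometry after 2-day treatment; % of control where 0% means no effect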); details: HeLa EGFP-654 splicing reporter, GFP fluorescence, 48 h; series mostly up to 38.3 µM
Procedure, shortened: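 HeLa cells stably carrying EGFP interrupted by mutant beta-globin IVS2-654 intron (CMV-driven) were treated with compound for 2 days at 37C; corrected splicing was scored as total peak GFP intensity per well (488 nm excitation, 500-520 nm emission).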

[10] = Confirmation and Secondary Assay for Modulators of Hemoglobin Beta Chain Splicing at IVS2 705 locus (AID 930; active means well fitted curve in the direction sought with a large enough effect; an effect the other way counts as inactive or inconclusive;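 further: HeLa cells stably expressing the EGFP-705 splicing reporter; GFP fluorescence per well restored by corrected splicing of the IVS2-705 intron in EGFP; % of control where 0% means no effect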); details: HeLa EGFP-705 splicing reporter, GFP fluorescence, 48 h; series mostly up to 38.3 µM
Procedure, shortened: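 Fluorescence gain (488 nm laser, 500-520 nm PMT) reflects restored correct splicing of a mutant IVS2-705 intron inside EGFP in stably transfected HeLa cells after 2-day compound treatment.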

[11] = qHTS Assay for Lipid Storage Modulators (AID 1519; calls by dose curve); details: Drosophila S3 cells, BODIPY lipid droplet/cell ratio, laser cytometry, cells loaded with oleic acid; for activity change, negative = inhibition: at 57.5 µM (top of the series)
Procedure, shortened: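 Cells seeded at 5,000 per well were treated with compounds over a concentration series and loaded with oleic acid (400 uM, as added). Lipid droplet fluorescence (488 nm excitation, 500-530 nm channel) was read by laser-scanning cytometry and normalized to 20 uM Triacsin C.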

[12] = molecular target: Ubiquitin carboxyl-terminal hydrolase 1 (Homo sapiens) (UniProt O94782); test: Inhibitors of USP1/UAF1: Pilot qHTS (AID 504865; active means well fitted curve in the direction sought with a large enough effect; an effect the other way counts as inactive or inconclusive;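 further: rhodamine fluorescence freed from ubiquitin-rhodamine substrate followed over time; top concentration of the series differs between compounds; on the % scale 0 is the no-effect control and ±100 the full control effect; nearly all actives have a fitted effect of over 35% in size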); details: purified USP1/UAF1, Ub-rhodamine cleavage fluorescence; series mostly up to 54.9 µM
Sequence of Ubiquitin carboxyl-terminal hydrolase 1 (Homo sapiens) (O94782 whole entry, looked up): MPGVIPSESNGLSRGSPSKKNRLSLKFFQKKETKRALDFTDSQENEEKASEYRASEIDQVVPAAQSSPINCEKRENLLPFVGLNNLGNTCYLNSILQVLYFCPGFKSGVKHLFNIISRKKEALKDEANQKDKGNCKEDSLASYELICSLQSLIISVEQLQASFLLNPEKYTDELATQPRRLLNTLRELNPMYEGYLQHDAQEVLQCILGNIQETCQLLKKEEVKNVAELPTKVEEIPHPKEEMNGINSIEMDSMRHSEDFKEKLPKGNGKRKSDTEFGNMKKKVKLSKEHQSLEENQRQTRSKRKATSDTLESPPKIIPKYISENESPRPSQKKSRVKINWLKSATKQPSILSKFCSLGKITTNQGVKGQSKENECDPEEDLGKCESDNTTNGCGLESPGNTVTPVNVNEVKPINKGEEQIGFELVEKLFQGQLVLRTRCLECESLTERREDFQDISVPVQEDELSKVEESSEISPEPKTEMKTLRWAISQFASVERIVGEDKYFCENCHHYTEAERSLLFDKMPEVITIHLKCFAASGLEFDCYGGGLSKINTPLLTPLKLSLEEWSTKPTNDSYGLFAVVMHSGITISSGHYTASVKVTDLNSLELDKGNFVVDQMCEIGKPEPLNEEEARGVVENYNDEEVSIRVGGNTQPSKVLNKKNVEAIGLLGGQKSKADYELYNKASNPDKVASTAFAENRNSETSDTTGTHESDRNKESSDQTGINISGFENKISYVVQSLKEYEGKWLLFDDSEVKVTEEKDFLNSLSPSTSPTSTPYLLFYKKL
Procedure, shortened: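 USP1/UAF1 complex (1nM) preincubated with compound 15 min at room temperature, then Ub-Rho substrate (150nM final) added. Fluorescence read kinetically at 480/540 nm, 6 reads every 60 seconds. Buffer: 50mM HEPES pH 7.8, 0.5mM EDTA, 0.1 mg/ml BSA, 1mM TCEP, 0.01% Tween-20.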

[13] = NFAT Signaling Pathway (AID 444); details: Jurkat NFAT-bla M1, carbachol, beta-lactamase ratio, 5 h; at 7.69 µM (top of the series) unless noted;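 further: carbachol stimulus at about its EC50 of 1 µM final; on the % scale 0 is the no-effect control and ±100 the full control effect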
Procedure, shortened: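 Jurkat cells carrying an NFAT-driven β-lactamase reporter and co-transfected muscarinic M1 receptor were treated with compound plus carbachol (1 uM final, an EC50 level) for 5 h at 37 °C. CCF4 loading followed for 1 h at RT; 460/530 nm ratio gave %activity.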

[14] = molecular target: 3',5'-cyclic-AMP phosphodiesterase 4B (Homo sapiens) (UniProt Q07343); test: qHTS Assay for Inhibitors of PDE-IV (AID 607; active means well fitted activation curve with a large enough effect in the main read-out, with a control signal flat, not every such curve was filed as active; further: % of control where 0% means no effect); details: HEK293 ACTOne CNG channel cells, membrane potential fluorescence; series mostly up to 22.9 µM
Sequence of 3',5'-cyclic-AMP phosphodiesterase 4B (Homo sapiens) (Q07343 whole entry, looked up): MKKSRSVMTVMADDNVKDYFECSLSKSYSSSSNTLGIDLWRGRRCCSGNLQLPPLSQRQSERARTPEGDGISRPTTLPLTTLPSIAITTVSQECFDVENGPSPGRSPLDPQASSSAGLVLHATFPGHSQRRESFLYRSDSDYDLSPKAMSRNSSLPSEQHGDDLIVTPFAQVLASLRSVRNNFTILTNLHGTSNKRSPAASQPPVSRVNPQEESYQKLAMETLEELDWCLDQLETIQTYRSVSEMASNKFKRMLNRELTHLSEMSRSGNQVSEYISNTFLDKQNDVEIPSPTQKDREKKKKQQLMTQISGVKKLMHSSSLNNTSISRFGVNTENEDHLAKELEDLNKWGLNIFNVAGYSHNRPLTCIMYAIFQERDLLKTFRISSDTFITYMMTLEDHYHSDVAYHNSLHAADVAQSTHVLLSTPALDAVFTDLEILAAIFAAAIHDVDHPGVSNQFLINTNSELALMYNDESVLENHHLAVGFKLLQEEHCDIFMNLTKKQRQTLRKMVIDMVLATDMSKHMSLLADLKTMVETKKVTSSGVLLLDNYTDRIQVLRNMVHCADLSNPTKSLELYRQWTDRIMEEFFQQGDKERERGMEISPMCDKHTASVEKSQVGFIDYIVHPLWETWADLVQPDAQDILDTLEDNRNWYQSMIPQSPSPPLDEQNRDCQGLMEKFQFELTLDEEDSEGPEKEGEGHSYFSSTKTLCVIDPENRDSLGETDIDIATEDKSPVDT
Procedure, shortened: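 The readout is membrane depolarisation from a cAMP-sensing CNG channel, detected with a potential dye at ex 535/em 590. Cells were HEK293-derived (endogenous PDE-IV) at 1000 cells/well, titrated up to 22.9 uM final.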

[15] = molecular target: Cytochrome P450 3A4 (Homo sapiens) (UniProt P08684); test: qHTS Assay for Inhibitors and Substrates of Cytochrome P450 3A4 (AID 884; active means well fitted curve in the direction sought with a large enough effect; an effect the other way counts as inactive or inconclusive; further: on the % scale 0 is the no-effect control and ±100 the full control effect; nearly all actives have a fitted effect of over 50% in size); details: recombinant CYP3A4, Luciferin-PPXE luminescence; series mostly up to 57.1 µM
Procedure, shortened: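 20 nM human CYP3A4 with 25 uM Luciferin-PPXE (at KM) in 200 mM KPO4, preincubated 10 min with compound; NADPH regeneration started a 60 min RT reaction. Luciferin detected by luminescence, normalized to 57 uM ketoconazole as full inhibition.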

[16] = measured here: cell count channel max response
[17] = measured here: lipid channel max response

CN(C)Cc1ccccc1-c1ccc2ncnc(N(C)Cc3ccco3)c2c1
inactive: Potency [1] > 11.4 µM | activity change, negative = inhibition [2] 3.42% | activity, negative = inhibition [4] -16.1% | Potency [5] > 46 µM | Potency [6] > 46 µM | Potency [7] | Potency [8] | Potency [9] | outcome [10] | activity change, negative = inhibition [11] 3.94% | Potency [12]
active: Potency [3] 2 µM
7.91%: max response [11, 16]
12.6%: max response [11, 17]

Cn1cccc1C(=O)N1CCC2(CCN(C(=O)Nc3ccccc3)CC2)CC1
0.66%: max response [11, 16]
6.81%: max response [11, 17]
inactive: Potency [1] > 11.4 µM | activity change, negative = inhibition [2] -3.67% | Potency [3] | activity change, negative = inhibition [13] 5.41% | activity, negative = inhibition [4] -8.38% | Potency [6] > 46 µM | Potency [7] | Potency [14] | Potency [15] | activity change, negative = inhibition [11] 5.15%

N#Cc1ccc(CN2CCC3(CC2)CCN(S(=O)(=O)c2ccccc2)CC3)cc1
inactive: Potency [1] > 11.4 µM | activity change, negative = inhibition [2] -18.1% | Potency [3] | activity, negative = inhibition [4] 1.33% | Potency [6] > 46 µM | Potency [7] | Potency [14] | Potency [8] | activity change, negative = inhibition [11] -0.545%
10.8%: max response [11, 17]
11.7%: max response [11, 16]

CS(=O)(=O)Nc1cccc(-c2nc(N3CCNCC3)c3ccccc3n2)c1
inactive: Potency [1] > 11.4 µM | activity change, negative = inhibition [2] 5.71% | activity, negative = inhibition [4] 2.63% | Potency [5] > 46 µM | Potency [6] > 46 µM | Potency [7] | Potency [14] | Potency [9] | outcome [10] | activity change, negative = inhibition [11] 5.5% | Potency [12]
12.3%: max response [11, 16]
18.5%: max response [11, 17]
active: Potency [3] 20 µM

COc1ccccc1CN1CCC2(CC1)CCN(S(=O)(=O)c1ccccc1)CC2
inactive: Potency [1] > 11.4 µM | activity change, negative = inhibition [2] -0.16% | Potency [3] | activity, negative = inhibition [4] 5.45% | Potency [6] > 46 µM | Potency [7] | Potency [14] | activity change, negative = inhibition [11] 0.93%
23.6%: max response [11, 17]
19%: max response [11, 16]

O=C(Nc1cccc(F)c1)N1CCCC2(CCN(C(=O)c3cc(C(F)(F)F)cc(C(F)(F)F)c3)CC2)C1
inactive: Potency [1] > 11.4 µM | activity change, negative = inhibition [2] -25.5% | activity change, negative = inhibition [13] 23.3% | activity, negative = inhibition [4] -17.6% | Potency [7] | Potency [8] | activity change, negative = inhibition [11] 0.997%
12.9%: max response [11, 16]
17.1%: max response [11, 17]
active: Potency [3] 12.6 µM

COc1ccc(NC(=O)N2CC[C@@]3(CCCN(C(=O)c4cc(C(F)(F)F)cc(C(F)(F)F)c4)C3)C2)cc1
10.8%: max response [11, 17]
0.894%: max response [11, 16]
inactive: Potency [1] > 11.4 µM | activity change, negative = inhibition [2] -20.8% | Potency [3] | activity change, negative = inhibition [13] 12.7% | activity, negative = inhibition [4] -6.2% | Potency [6] > 46 µM | Potency [7] | Potency [14] | Potency [8] | activity change, negative = inhibition [11] 6.21%
